# HCMV antiviral – blocks human cytomegalovirus replication; HFF cells, HCMV-luciferase reporter, 72 h; stronger effect = lower value; activity change, negative = inhibition, % at 57.5 µM; hit rate 4.5% among 410,000; in the data active = activity change below about -60%; inconclusive = no clear call, values can overlap the other calls; inactive = above about -39%; note: % is set by controls: 0 for no effect and ±100 for the full control effect
#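 Human foreskin fibroblasts infected with luciferase-reporter HCMV at MOI 1 PFU/cell, compounds at two doses. Luciferase measured 72 h post infection; normalized to buffer-only basal and Salinomycin (10uM) controls.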
# CHX counter – counter-screen hit for Shiga toxin inhibitors, cycloheximide | cell reporter, cycloheximide protein synthesis inhibition counterscreen | max response, % | hit rate 12% among 300,000; in the data active = max response mostly above about 13%, no sharp cut-off; inactive = mostly below about 14%; note: read at 38.3 µM for the half of the compounds with a filed dose; 0% is about no effect
# Shiga inhibitor – Shiga toxin inhibition; Vero cells, Shiga toxin protein synthesis inhibition reporter; inhibition, % at 38.7 µM; hit rate 9.2% among 290,000; in the data active = inhibition mostly above about 28%, no sharp cut-off; inactive = mostly below about 43%; note: 0% is about no effect
# Pf growth 48h – inhibits P. falciparum growth in the first generation, 48 h | P. falciparum luciferase growth in erythrocytes, 48 h | AID 504832 | Potency, µM (highest dose often 28.7 µM), without a hit: at the highest dose activity change, negative = inhibition, hits mostly inhibitors | hit rate 5.9% among 310,000; note: potency is the fitted concentration of half-maximal effect; % is set by controls: 0 for no effect and ±100 for the full control effect
#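 Growth was read as firefly luciferase luminescence after a 48 h, 37 C, 5% CO2 exposure of compounds to reporter-bearing P. falciparum cultures (0.1% parasitemia, 2% hematocrit final) in Albumax-supplemented RPMI 1640.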
# Pf growth 96h – P. falciparum growth inhibition at 96 hour, primary screen for plastid delayed-death inhibitors; P. falciparum luciferase reporter growth, 96 h; Potency, µM (highest dose often 28.7 µM), without a hit: top-dose activity change, negative = inhibition, usual class: inhibitors; hit rate 6.9% among 320,000; AID 504834; note: potency is the fitted concentration of half-maximal effect; % is set by controls: 0 for no effect and ±100 for the full control effect
#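 Infected RBCs, 2% Hct / 0.05% parasitemia final; luciferase-reporter P. falciparum; cpd 96 h, 37 C, 5% CO2; luciferase detection reagent; luminescence.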
# HCV inh – blocks hepatitis C virus; Potency, µM (top dose mostly 41.8 µM), inactives show at the highest dose activity change, negative = inhibition, hits mostly inhibitors; hit rate 3.4% among 340,000; Huh7.5.1 HCVcc-Cre infection, luciferase reporter, 44 h; note: potency is the fitted concentration of half-maximal effect; % is set by controls: 0 for no effect and ±100 for the full control effect
#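 Compounds are dispensed onto cells plated 4 h earlier at 1,000 per well, with HCVcc-Cre virus (about 0.5 moi) added next. Following 44 h of culture, luminescent signal is measured for 15 sec after 15 min with substrate at room temperature.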
# Active calls of the source: *; ? = inconclusive; . = no result shown; ! = a repeat was not active; [ ] = remark or other dose. Only some compounds are listed: those with a hit (about 21% of all), similar ones and a draw of the others. Unless noted, calls come from the whole dose curve; as a rule, active = well fitted inhibition curve with a large enough effect; inconclusive = small, poorly fitted or top-dose-only effect, or another doubt; inactive = no such curve, though single readings can be large or run the other way.
SMILES,HCMV antiviral,CHX counter,Shiga inhibitor,Pf growth 48h,Pf growth 96h,HCV inh
CCOc1ccc(-c2oc3cc(Cl)ccc3c(=O)c2O)cc1OC,-11.7,.,.,.,.,.
CCCC(=O)Nc1nc2ccc(S(=O)(=O)N3CCCCC3)cc2s1,-28.0,-3.2,-13.2,?,?,?
O=S(=O)(c1ccc2nc(-c3ccco3)c(-c3ccco3)nc2c1)N1CCOCC1,46.0,7.5,18.2,11.7µM*,-0.5%,-23.4%
Cn1c(-c2ccccc2)cc(=NNS(C)(=O)=O)c2cc(S(=O)(=O)O)ccc21,-27.7,.,.,.,.,.
COc1cc2nc(NCc3ccccc3Cl)n3nc(-c4cccnc4)nc3c2cc1OC,-24.3,.,.,.,.,.
Cc1cccc(-n2c(C)cc(C(=O)NC3CCCCC3)c2C)c1,38.5,94.1*,85.1*,?,?,-17.1%
O=C(CN1CCN(Cc2ccc3c(c2)OCO3)CC1)Nc1ccc2c(c1)OCO2,6.2,-1.6,-22.6,3.9%,.,-3.7%
Cn1ccc2cc(OCc3ccccc3)ccc21,17.0,.,.,.,.,?
CCn1ccc(C(=O)Oc2ccc(C(C)C)cc2)n1,?,35.5*,70.7*,14.6%,.,-4.6%
Cc1ccc(NC(=O)/C(C#N)=C/c2cccs2)c(C)c1,-34.3,50.0*,100.8*,-1.7%,-16.6%,-3.5%
CCOCCCNC(=O)c1cn(CC)c2ccc(S(=O)(=O)N3CCCC3)cc2c1=O,-8.0,8.3,-3.1,-1.5%,-19.4%,8.4%
O=C1C=C(NCCc2cc(Br)c(O)c(Br)c2)C(=O)c2ncccc21,-99.8*,.,.,.,.,?
COc1ccc2[nH]c(C)c(CCN(Cc3cccs3)C(=S)Nc3cccc(F)c3)c2c1,.,17.8,27.8,0.37µM*,0.738µM*,?
CCc1ccccc1NC(=O)N1CCc2ccccc2C1,10.1,14.7,12.8,-2.1%,61.6%,-8.5%
O=C(Nc1ccccc1)N1CCc2scc[n+]2-c2ccccc21,-66.6*,-1.8,-2.1,-1.9%,3.7%,?
O=C(CCn1cnnn1)Nc1cccc(F)c1,-18.2,1.5,15.2,4.2%,?,17.4%
COC(=O)c1ccc(CN2CCN(C(C)C)C(CCO)C2)cc1 (stereo unspecified),18.2,-2.4,-2.6,50.4%,?,6.7%
C=CCSc1nnc2c(n1)OC(c1cccnc1)N(C(C)=O)c1ccccc1-2 (stereo unspecified),-18.5,1.7,-30.8,-3.0%,?,8.9%
COc1ccccc1CCNS(=O)(=O)CCNC(=O)c1ccccc1,-31.3,.,.,7.8%,-0.1%,8.0%
CCC(C)[C@H](N)c1cn([C@@H](CCCCN)C(=O)N2CCNCC2)nn1 (stereo partly specified),-13.8,0.7,20.8,43.2%,60.0%,0.8%
CSc1ccccc1NC(=O)C1CC(c2c(F)cccc2Cl)=NO1 (stereo unspecified),14.4,30.1*,41.9*,41.0%,-53.7%,-29.9%
Cc1ccc(NC(=O)CN2C(=O)CCc3cc(S(=O)(=O)N4CCCCC4)ccc32)cc1N(C)C,5.4,.,.,.,.,.
COc1cc(OC)c2cc(C(=O)N/N=C/c3ccccc3O)[nH]c2c1,-95.9*,-0.6,5.0,.,4.65µM*,8.91µM*
Cc1cccc(C)c1NS(=O)(=O)c1cc2c3c(c1)CCN3C(=O)CC2,-25.1,.,.,-5.6%,1.4%,1.8%
CCOC(=O)C1(CCOC)CCN(Cc2nc(C(C)C)cs2)CC1,-12.8,29.5*,68.3*,-2.9%,95.1%,-4.9%
SMILES,HCMV antiviral,CHX counter,Shiga inhibitor,Pf growth 48h,Pf growth 96h,HCV inh
c1ccc(C[C@H]2CN=C(Nc3ccccc3)N2CC2CCCCC2)cc1,21.1,.,.,.,.,-28.8%
CC1CCN(S(=O)(=O)c2cccc(-c3cn4cc(Cl)ccc4n3)c2)CC1,-15.1,11.6,53.5*,-2.4%,.,?
O=C(CSc1nc2ccccc2nc1Cc1ccc(Cl)cc1)N1CCCc2ccccc21,26.3,.,.,.,.,.
C=C1C(=O)OC2C=C(CO)C3OC3C3OC3(C)CC(OC(=O)/C(=C/C)COC(C)=O)C12 (stereo unspecified),-100.4*,.,.,.,.,?
Cn1c(CCN2CCCCC2)nc2cc(NC(=O)COc3ccc(Cl)cc3)ccc21,-69.8*,-5.4,3.0,?,?,?
CCc1nc2ccc(C(=O)O)cc2nc1CC,-14.2,91.1*,90.7*,125.7%,243.4%,-2.1%
COC(=O)c1c(NC(=O)/C(C#N)=C/c2ccc(OC)cc2)sc2c1CCC2,-11.6,.,.,.,.,.
CC(=O)Nc1ccc(NC(=O)[C@@H](NC(=O)c2ccccc2F)C(C)C)cc1,-5.7,-1.0,9.8,8.1%,0.9%,11.8%
Cc1cccc(NC(=O)CCn2ccnc2C)c1,44.1,21.4*,50.2*,21.3%,-48.9%,9.5%
Cc1cc(C)cc([C@H]2C[C@]34CN(Cc5ccccc5)S(=O)(=O)[C@H]3C[C@H]2O4)c1,-5.8,.,.,.,.,.
COc1cccc(C2CC(=O)Nc3c2c(=O)[nH]c2ncnn32)c1OC (stereo unspecified),13.8,.,.,.,.,.
Cc1ccc(C)n1-c1ccc(C(=O)NCC2CCCO2)cc1 (stereo unspecified),-2.6,-1.4,27.8,-11.3%,10.4µM*,6.6%
O=C(CSCc1cccc(F)c1)N1CCN(c2ccccc2)CC1,37.0,40.6*,83.1*,103.3%,?,12.8%
Cc1cc(-c2nnc(CCC(=O)NC(C)c3cccc4ccccc34)o2)no1 (stereo unspecified),-34.0,6.5,15.2,-16.9%,11.7µM*,-11.5%
COC(=O)C1Cc2c([nH]c3ccccc23)C(C(C)C)N1 (stereo unspecified),.,-3.3,-5.6,-17.2%,1.31µM*,?
N=C1C(c2nc3ccccc3[nH]2)=C(O)CN1C1CCCCC1,32.3,30.6*,55.0*,43.6%,41.5%,-2.5%
COc1cccc(C2C=C(c3ccc(C)c(C)c3)Nc3nnnn32)c1OC (stereo unspecified),-0.5,.,.,.,.,.
CC1(C(=O)N2CCN(c3ccc([N+](=O)[O-])cc3)CC2)CC1(Cl)Cl (stereo unspecified),?,1.3,-5.1,29.4%,?,11.2µM*
COc1cccc(C(=O)OCC(=O)Nc2ccc3c(c2)OCCO3)c1,2.4,.,.,.,.,8.9%
COC(=O)Cc1c(C(=O)OC)nnn1-c1ccc(OC(F)(F)F)cc1,?,9.9,-3.3,21.1%,2.0%,28.1%
O=C(O)C1C2C=CC(O2)C1C(=O)Nc1cccc(C(F)(F)F)c1 (stereo unspecified),31.1,-1.1,-6.4,-10.4%,10.4µM*,11.9%

# Screens (PubChem BioAssay)
